# Bioassay records: PubChem, National Center for Advancing Translational Sciences (NCATS)
# This is a sample that favours compounds with a hit; in the whole collection about 19% have one here.
# ELG1 DNA repair = blocks ELG1-dependent DNA repair in HEK293T cells; HEK293T ELG1-luciferase reporter, luminescence, 16 h; DNA damage induced by 5-fluorouridine; Potency, µM (series often up to 46.1 µM), inactives show at the top dose activity change, negative = inhibition, hits mostly inhibitors; actives 2.3% (n = 330,000); AID 504467; further: potency means the concentration at half of the fitted maximal effect; nearly all actives have a fitted effect of over 55% in size
#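 Quantitative HTS, concentration-response format. 2,000 cells/well co-treated with 5-fluorouridine and compound, 16 hr in 5% CO2 at 37 °C; ONE-Glo luminescence read after 30 min.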
# HT1080NT lethal = kills 2HG-producing HT-1080-NT fibrosarcoma cells | AID 686970 | HT-1080-NT fibrosarcoma viability, CellTiter-Glo ATP luminescence, 48 h | Potency, µM (titrated, usually from 46.1 µM), for the others: at the highest dose activity, negative = less viability, hits mostly cytotoxic | actives 1.6% (n = 360,000);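 further: NT is the 2HG producing partner of a matched IDH1 knockdown line; potency means the concentration at half of the fitted maximal effect; 0% = DMSO-treated cells and -100% = media-only wells without cells; nearly all actives have a fitted effect of over 55% in size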
#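 Viability of the 2HG-overproducing fibrosarcoma line after 48 hours of compound exposure at 37 degrees C was determined by luminescence with CellTiter-Glo, and concentration-effect curves were then fitted and categorized.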
# DT40 TDP1 no CPT = qHTS for Inhibitors of human tyrosyl-DNA phosphodiesterase 1 (TDP1): qHTS in cells in absence of CPT | DT40 Tdp1-/- hTDP1 cells, no CPT, ATP luminescence, 48 h | Potency, µM (doses to about 46.2 µM), for inactives: top-dose activity change, negative = growth inhibition, usual class: inhibitors | actives 15% (n = 420,000) | AID 686978, 2013; further: potency means the concentration at half of the fitted maximal effect; nearly all actives have a fitted effect of over 55% in size
#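 Camptothecin absent (DMSO only). Human TDP1-complemented DT40 knockout cells, 400 cells/well, 37 °C for minimum 48 hr; ATP measured via CellTiter-Glo, 30 min dark incubation, luminescence.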
# HT1080 IDH1KD tx = toxicity to HT-1080 IDH1 knockdown cells (counter line) | actives 2% (n = 360,000) | HT-1080 IDH1 knockdown viability, ATP luminescence, 48 h | AID 686971 | Potency, µM (top dose mostly 46.1 µM), for inactives: at the highest dose activity, negative = toxicity, most hits filed as cytotoxic;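 further: potency means the concentration at half of the fitted maximal effect; 0% = DMSO wells and -100% = cell-free medium wells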
#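 Assay cells: HT-1080 with IDH1 knockdown, 750 per well, RPMI/5% FBS. Exposure: 48 h at 37 °C following 2 h pre-incubation. Read: CellTiter-Glo luminescence; fitted concentration-response, curve class assigned.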
# IL-1B inflam inh = blocks inflammasome-driven IL-1 beta release; THP-1 LPS/ATP IL-1B secretion, AlphaLISA, 16 h; stronger effect = lower value; actives 4.7% (n = 360,000); activity change, % at 57.5 µM; AID 743279; in the data active means activity change below about -50%; inconclusive means mostly about -30% to -49%
#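 Secreted IL-1B measured by AlphaLISA bead assay after 16 h compound exposure of THP-1 cells; compounds (final up to 57.5 uM) added 1 h before LPS (250 ng/mL) and ATP (1.25 mM) stimulation; lower signal means less secretion.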
# DT40 TDP1 CPT = growth inhibition of DT40 Tdp1-/-;hTDP1 cells with camptothecin (screen for TDP1 inhibitors) | Potency, µM (series often up to 46.2 µM), without a hit: at the highest dose activity change, negative = growth inhibition, actives largely listed as inhibitors | actives 12% (n = 420,000) | chicken DT40 Tdp1-/-;hTDP1 cells + 20 nM CPT, ATP luminescence, 48 h; further: potency means the concentration at half of the fitted maximal effect; nearly all actives have a fitted effect of over 55% in size
#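 Cell growth measured by CellTiter-Glo luminescence after a minimum 48 h, 37 C compound exposure with 20 nM CPT in Tdp1-knockout DT40 cells stably expressing hTDP1, seeded 400/well; qHTS titration format.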
# * marks the source's active call; other numbers are inactive results; i = inactive; ? = inconclusive; . = no result given; [ ] = remark or other dose. Unless noted, the call rests on the fitted dose curve; in most records, active means well fitted curve in the direction sought with a large enough effect; inconclusive means small, poorly fitted or top-dose-only effect, or another doubt; inactive means no such curve, though single readings can be large; an effect the other way counts as inactive or inconclusive. Unless noted, on the % scale 0 is the no-effect control and ±100 the full control effect.
SMILES,ELG1 DNA repair,HT1080NT lethal,DT40 TDP1 no CPT,HT1080 IDH1KD tx,IL-1B inflam inh,DT40 TDP1 CPT
O=C(O)c1cc(N2C(=O)C=CC2=O)cc(N2C(=O)C=CC2=O)c1,.,11%,0%,14%,24,-2%
Cc1ccc2[nH]c(=O)c(CN(CC3COCCO3)C(=O)Nc3ccccc3F)cc2c1 (stereo not drawn),?,1%,?,0%,-1,?
Cc1cc(C)c(C)c(S(=O)(=O)Nc2ccccc2N2CCOCC2)c1C,0%,0%,-8%,0%,31,-16%
C=CCN(C(=O)CSc1nc2c(sc3ccccc32)c(=O)n1CCN(CC)CC)c1ccccc1,?,?,16µM*,?,-80*,18µM*
CC(=O)Nc1cccc(-c2cc(NC(C)=O)c3ncc(-c4cccc(C(C)=O)c4)n3c2)c1,.,-1%,10µM*,?,22,23µM*
Cc1ccc2nc(N3CCCCCC3)c(CN(CC3CCCO3)C(=O)c3cncs3)cc2c1 (stereo not drawn),.,.,-23%,.,.,-6%[9.04 µM]
COCCOC(=O)N1CCCCC1c1cc(C(=O)Nc2cccc3c2CCCC3)no1 (stereo not drawn),.,?,4.6µM*,9%,40,3.7µM*
CCc1ccc(CNC(=O)c2cnc3sc(N4CCCC4)nn3c2=O)cc1,.,.,-30%,.,.,-22%
COc1cccc(C(=O)NC2CC3CCCC(C2)N3S(=O)(=O)c2ccccc2)c1 (stereo not drawn),?,-18%,12µM*,-2%,1,13µM*
Cc1ccsc1/C=N/Nc1ncnc2nc[nH]c12,?,-20%,?,-7%,81,-11%
CC(=O)N1c2ccc(S(=O)(=O)NCCC(=O)N(C)Cc3ccccc3)cc2CC1C (stereo not drawn),-7%,5%,?,0%,15,?
Cc1nn(-c2ccccc2)c(C)c1/C=N/Nc1nc2ccccc2[nH]1,?,?,23µM*,18µM*,-88*,18µM*
O=C(Nc1ccccc1N1CCN(c2ccccc2)CC1)c1ccccc1F,?,6%,3.7µM*,-1%,37,?
COc1c(Cl)cc(Cl)cc1/C=N/NC(=O)c1nnn(-c2nonc2N)c1CN1CCC(C)CC1,3%,10%,?,-1%,-17,15µM*
Cc1ccc(CN2CCN(C3CCN(S(=O)(=O)N(C)C)CC3)C(=O)C2=O)cc1,.,.,10%,.,.,2%
Cc1ccc(S(=O)(=O)NC(C)CCc2ccccc2)cc1 (stereo not drawn),?,-2%,-25%,-6%,11,?
CCN(CC)C(=O)c1[nH]cnc1C(=O)Nc1ccc(OC)cc1,9%,2%,-6%,-2%,-22,-12%
CCOC(=O)c1nn(-c2ccccc2)c2nnc(Cc3ccccc3)c(=O)n12,0%,-5%,-1%,-3%,8,6%
S=C(Nc1ccc(Br)cc1Cl)Nn1cnnc1,6%,-1%,3%,5%,-2,-12%
CC(C)C(Nc1ncnc2c1oc1ccccc12)C(=O)O (stereo not drawn),6%,3%,2%,1%,34,16%
CC1C(=O)Nc2ccc(S(=O)(=O)N3CCN(c4cccc(Cl)c4)CC3)cc2NC1=O (stereo not drawn),-12%,-21%,?,-2%,19,18µM*
COc1ccc(CC(=O)N/N=C\c2cc(Br)c(O)c(Br)c2)cc1,-9%,15%,27%,7%,37,25%
COc1ccc(NC(=O)N(CCC(C)C)C(C)c2cccs2)c(OC)c1 (stereo not drawn),.,.,18µM*,.,.,?
CCn1cc(/C=C(\NC(=O)c2ccc(OC)c(OC)c2)C(=O)NCCCN2CCOCC2)c2ccccc21,-26%,11%,-12%,8%,-7,4%
O=C(COc1ccccc1Cl)Nc1nnc(S(=O)(=O)N2CCCCCC2)s1,-3%,-4%,?,-5%,-21,?
SMILES,ELG1 DNA repair,HT1080NT lethal,DT40 TDP1 no CPT,HT1080 IDH1KD tx,IL-1B inflam inh,DT40 TDP1 CPT
COCCN(Cc1ccccc1)C(=O)c1cc(-c2ccc(OC)c(OC)c2)nc2ccccc12,12µM*,-12%,?,-1%,i,?
Cc1cc(=O)n(-c2ccc3ccccc3n2)[nH]1,?,?,21µM*,-25%,14,18µM*
COc1cc(/C=N\NC(=O)CN2CCOCC2)ccc1OCC(=O)Nc1ccc(C)c(C)c1,4%,-2%,?,4%,-6,?
O=C(CCCCCN1C(=O)c2cccc3cccc(c23)C1=O)NCc1cccnc1,0%,2.9µM*,?,2.3µM*,.,2.9µM*
COCCNC(=O)CSc1nnc(-c2ccccc2)c(-c2ccccc2)n1,-28%,4%,13%,16%,9,6%
COc1ccccc1C(=O)Nc1nc2nc(C)c(Cc3ccccc3)c(=O)n2[nH]1,.,.,-12%,.,.,-18%
O=C(c1ccco1)N1CCC2(CC1)CN(c1cccc(-c3ccccc3)c1)C2,.,.,13µM*,.,.,23µM*
Cc1cc(C)nc(SCC(=O)Nc2ncc(Cc3cccc(Cl)c3)s2)n1,-8%,-9%,18µM*,?,1,?
CC1Cc2ccccc2N1C(=O)COC(=O)CCc1nc2ccccc2c(=O)[nH]1 (stereo not drawn),6%,-6%,18µM*,5%,-14,29µM*
O=C1C=CC(=O)N1c1ccc2ccccc2c1,.,4%,5.2µM*,6%,-18,4.1µM*
O=c1oc2ccccc2c(N2CCC(c3ccccc3)CC2)c1[N+](=O)[O-],-20%,15%,?,9%,-9,-22%
CCS(=O)(=O)N1CCC2(CC1)OCCN2S(=O)(=O)c1ccc(C)cc1,13%,4%,-25%,0%,18,-5%
C[C@@H]1Nc2ccc(Cl)cc2S(=O)(=O)N1,.,.,-10%,.,.,1%
COc1ccc(-n2c(=O)c(-c3cc(F)cc(F)c3)nc3cnc(N(C)C)nc32)cc1,.,.,-1%,.,.,1%
O=C(Nc1ccc(S(=O)(=O)N2C[C@@H]3C[C@@H](C2)c2cccc(=O)n2C3)cc1)c1ccc(F)cc1,18%,13%,2%,0%,-7,0%
